Tested on: Plasmodium falciparum NF54 gametocytes
Assay: viability index relative to DMSO control (fraction); higher = less gametocyte killing
Conditions: 12.5 µM, incubation time: 72 h
Outline: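 Each stage (I–V) of P. falciparum NF54 gametocytes was incubated with compound at 12.5 µM in 384-well plates, in 40 µl of serum-containing medium at 0.50% gametocytemia and 1.25% hematocrit, for 72 hr at 37°C under low oxygen. After 5 µl of 5 µM MitoTracker Red CMXRos was added for 20 min, 5 µl from each well was moved into 40 µl of 500 nM dye in serum-free medium and imaged across three fields after 30 min. The viability index is the gametocyte particle count divided by the plate mean of the solvent-only wells.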

[1] = gametocyte stage: Stage I viability index
[2] = gametocyte stage: Stage II viability index
[3] = gametocyte stage: Stage III viability index
[4] = gametocyte stage: Stage IV viability index
[5] = gametocyte stage: Stage V viability index

| Structure (SMILES) | viability index [1] | viability index [2] | viability index [3] | viability index [4] | viability index [5] |
| --- | --- | --- | --- | --- | --- |
| Cc1cc(N2CCCC2)nc(Nc2ccc(NC(=O)CCc3ccccc3)cc2)n1 | 0.0734 | 0.0508 | 0.261 | 0.345 | 0.13 |
| O=C(Nc1ccc(-c2nc3cc(NC(=O)c4ccc(Cl)cc4)ccc3[nH]2)cc1)c1ccc(Cl)cc1 | 0.0481 | 0.00583 | 0.0176 | 0.00316 | 0 |
| Cc1ccc(N2C3c4ccccc4N(S(=O)(=O)c4ccc(C)cc4)C2c2ccccc2N3S(=O)(=O)c2ccc(C)cc2)cc1 | 0.687 | 0.77 | 0.928 | 0.93 | 0.978 |
| CCCCNc1nc(NC(C)(C)C)nc(NC(C)(C)C)n1 | 0.0157 | 0.0425 | 0.223 | 0.117 | 0.0649 |
| CCCn1c(=N)c(C(=O)NC2CCCCC2)cc2c(=O)n3cccc(C)c3nc21 | 0.45 | 0.612 | 1.06 | 0.981 | 0.805 |
| COc1ccccc1CNC(=O)CCn1c(=O)[nH]c2ccsc2c1=O | 0.477 | 0.712 | 1 | 0.805 | 0.769 |
| Cc1cc(Nc2ccc(C)c(Cl)c2)n2nc(C(F)(F)F)nc2n1 | 0.881 | 1.23 | 0.983 | 1.08 | 0.945 |
| CCN(CC)CCNc1ncnc2c1[nH]c1ccc(Br)cc12 | 0.0398 | 0.36 | 0.635 | 0.641 | 0.396 |
| COc1cccc(C(=O)Nc2ccc(-c3nc4ccccc4[nH]3)cc2)c1 | 0.295 | 0.595 | 0.852 | 1.03 | 0.883 |
| CC1CC(C)CN(C(=O)c2ccc(Cl)cc2Cl)C1 (stereo not given) | 0.95 | 0.871 | 0.962 | 0.951 | 1.01 |
| OC(CNCc1ccccc1)Cn1c2ccccc2c2ccccc21 (stereo not given) | 0.0629 | 0.0658 | 0.172 | 0.342 | 0.26 |
| COc1cccc(Nc2nc(NCCO)c3ccccc3n2)c1 | 0.134 | 0.581 | 0.728 | 0.854 | 0.538 |
| COc1cc(C(=O)Nc2nc3c(cc4c5c(cccc53)CC4)s2)cc(OC)c1OC | 0.18 | 0.5 | 1.04 | 0.775 | 0.818 |
| CC1CCN(Cc2c(O)ccc3cc(-c4nc5ccccc5s4)c(=O)oc23)CC1 | 0.706 | 0.705 | 0.925 | 0.864 | 1 |
| CCCCCC(=O)N1c2ccccc2N=C2CC(c3ccc(OC)c(OC)c3)CC(O)=C2C1c1ccc(C(F)(F)F)cc1 (stereo not given) | 0.0365 | 0.0251 | 0.0919 | 0.219 | 0.429 |
| COc1cc(C(=O)ON=C(N)Cc2cccc3ccccc23)cc(OC)c1OC | 0.0175 | 0.0391 | 0.157 | 0.12 | 0.0909 |
| CC1CCN(Cc2ccc(NC(=O)c3cc4ccc5cccnc5c4[nH]3)cc2)CC1 | 0.265 | 0.505 | 0.902 | 0.954 | 0.769 |
| COc1cc(C(=O)Nc2ccc(-c3nc4ccccc4[nH]3)cc2)cc(OC)c1OC | 0.0918 | 0.595 | 1.01 | 0.968 | 0.701 |
| CCOc1cccc(C(=O)Nc2ccc(-c3nc4ccccc4[nH]3)cc2)c1 | 0.0751 | 0.574 | 1.1 | 0.894 | 0.637 |
| CCn1nc(-c2ccc(C(=O)OC)cc2)nc2c(=O)n(C)c(=O)nc1-2 | 0.15 | 0.284 | 0.103 | 0.0365 | 0.044 |
| O=C(Nc1ccc(N2CCN(Cc3ccccc3)CC2)cc1)c1cccs1 | 0.941 | 0.866 | 0.795 | 0.875 | 1.15 |
| CC(C)(C)CC(C)(C)NCC(O)COc1ccc(Cl)cc1Cl (stereo not given) | 0.0309 | 0.0309 | 0.0665 | 0.188 | 0.11 |
| Nc1ccc(-c2nc3cc(Oc4ccc(Oc5ccc6[nH]c(-c7ccc(N)cc7)nc6c5)cc4)ccc3[nH]2)cc1 | 0.000874 | 0.0108 | 0.0271 | 0.0253 | 0 |
| OC(Cn1nnc2ccccc21)Cn1c2ccc(Br)cc2c2cc(Br)ccc21 (stereo not given) | 0.634 | 0.684 | 1.04 | 0.972 | 1.21 |
| CCOc1c(Br)cc(C2C(C(=O)OC)=CN(C)C=C2C(=O)OC)cc1OC | 0.344 | 0.243 | 0.353 | 0.38 | 0.649 |
| COc1cccc(C2(C)Nc3ccccc3-c3nc4ccccc4n32)c1 (stereo not given) | 0.113 | 0.0986 | 0.198 | 0.465 | 0.154 |
| Cc1ccc(C)c(Cn2c(N3CCC(C(=O)NCc4cccs4)CC3)nc3ccccc32)c1 | 0.741 | 0.378 | 0.438 | 0.342 | 0.221 |
| CCN(Cc1ccccc1)C1CCN(Cc2cc(Br)ccc2O)CC1 | 0.0376 | 0.132 | 0.573 | 0.617 | 0.659 |
| COc1ccc(-c2nc(NC(=O)CS(=O)(=O)c3ccc(F)cc3)sc2C)cc1 | 0.307 | 0.564 | 1.11 | 0.888 | 0.978 |
| COc1ccccc1CNC(=O)C1c2ccccc2C(=O)N(CC(C)C)C1c1cccs1 (stereo not given) | 0.951 | 0.807 | 1.01 | 0.976 | 1 |
